# From the supplement of paper PMC12340641
# Counter-ions that a name gives are not always drawn.
# Key:
# [1] = molecular target: IKZF1 (dCK*-IKZF1 fusion in HEK293FT) (UniProt Q13422); test: inhibition of IKZF1 HTRF signal (DMSO = 0%, pomalidomide 10 uM = 100%); higher = lower IKZF1 protein level; conditions: compound concentration: 5 uM, overnight (~20 h)
# In short: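 For percent inhibition of IKZF1 signal, each plate was normalised to vehicle and to a reference degrader. Cells were HEK293FT stably expressing an IKZF1 fusion, plated at 2000/well in 384-well format and treated overnight at 37 °C with 5 μM compound, one well each. Lysates were probed overnight with a commercial HTRF total-IKZF1 antibody kit, with the 665/620 nm ratio background-subtracted and vehicle and degrader fixed at 0% and 100%.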
# HEK293FT dCK*-only = test: relative growth in counter assay (no AraC = 100%, AraC + DMSO = 0%); higher = more growth rescue independent of IKZF1; conditions: compound concentration: 5 uM; AraC concentration: 0.3 uM; overnight pretreatment + 4 days AraC
# In short: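 HEK293FT cells carrying only an engineered kinase construct were plated at 300 per well (384-well) and given 5 μM compound 2 h later. Following overnight at 37 °C, a nucleoside suicide substrate (0.3 μM) plus medium was added for 4 days. Hoechst 33342-stained nuclei were imaged and counted on day 5, with 100% assigned to wells without suicide substrate and 0% to substrate plus vehicle on each plate.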
# HEK293FT dCK*-IKZF1 = test: relative growth recovery (pomalidomide 10 uM = 100%, DMSO = 0%); higher = more growth rescue (IKZF1 fusion degradation); conditions: compound concentration: 5 uM; AraC concentration: 0.3 uM; overnight pretreatment + 4 days AraC
# In short: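 Means of duplicates from different days are given for growth recovery, normalised per plate against a reference degrader and vehicle. The reference degrader set the 100% level and vehicle the 0% level. HEK293FT cells stably expressing a deoxycytidine kinase–IKZF1 fusion (300/well, 384-well) received 5 μM compound 2 h after seeding and, after overnight at 37 °C, 0.3 μM of a nucleoside suicide substrate plus medium for 4 days. Nuclei stained with Hoechst 33342 were then counted by whole-well imaging on day 5.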
# Sequence of IKZF1 (dCK*-IKZF1 fusion in HEK293FT) (Q13422 whole entry, looked up, the tested form may be a part): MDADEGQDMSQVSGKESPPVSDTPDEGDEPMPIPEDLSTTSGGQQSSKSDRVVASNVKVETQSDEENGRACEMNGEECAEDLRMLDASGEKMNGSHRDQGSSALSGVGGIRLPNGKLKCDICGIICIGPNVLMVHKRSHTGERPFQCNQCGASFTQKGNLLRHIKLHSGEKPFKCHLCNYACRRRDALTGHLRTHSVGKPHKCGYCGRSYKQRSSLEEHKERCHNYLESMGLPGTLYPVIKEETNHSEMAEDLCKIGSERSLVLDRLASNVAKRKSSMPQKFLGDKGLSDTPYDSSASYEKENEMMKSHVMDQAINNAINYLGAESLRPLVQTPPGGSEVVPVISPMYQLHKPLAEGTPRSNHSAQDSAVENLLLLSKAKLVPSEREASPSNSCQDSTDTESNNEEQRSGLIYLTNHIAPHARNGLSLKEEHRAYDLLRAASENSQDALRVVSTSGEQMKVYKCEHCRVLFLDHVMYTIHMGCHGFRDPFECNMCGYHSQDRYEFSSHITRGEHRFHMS
Compound,inhibition of IKZF1 HTRF signal [1] [%],relative growth in counter assay (HEK293FT dCK*-only) [%],relative growth recovery (HEK293FT dCK*-IKZF1) [%]
COCC(=O)O[C@]1(CCN(C)CCCc2nc3ccccc3[nH]2)CCc2cc(F)ccc2[C@@H]1C(C)C [mibefradil],-3.89,-13.3,-3.87
COc1ccc(NS(=O)(=O)c2ccc(N=Nc3ccc(O)c(C(=O)O)c3)cc2)nn1 [salazodine],-2.92,6.32,-2.83
Clc1ccc(COC(Cn2ccnc2)c2ccc(Cl)cc2Cl)c(Cl)c1 (stereo not drawn) [Miconazole],20.3,1.72,3.22
O=C(Nc1ccc(Cl)nc1)c1ccc(Cl)cc1,-32.9,4.25,3.85
CCN(CC)CCCCC(NC(=O)c1ccc([N+](=O)[O-])cc1)c1ccccc1 (stereo not drawn) [nibentan],-51.4,11.1,1.83
Cc1cc([C@H](C(=O)N2C[C@H](O)C[C@H]2C(=O)N[C@@H](CC(=O)N2CCC(C#Cc3ccc(C(=O)N[C@H]4C(C)(C)[C@H](Oc5ccc(C#N)c(Cl)c5)C4(C)C)cc3)CC2)c2ccccc2)C(C)C)on1,9.95,5.85,-0.74
CO[C@@]12[C@@H]3NC3CN1C1=C(C(=O)C(N)=C(C)C1=O)[C@@H]2COC(N)=O (stereo partly drawn),-1.54,-33.6,-12.9
C=C1CCC2[C@](C)(CO)[C@H](O)CC[C@@]2(C)[C@@H]1C/C=C1/C(=O)OC[C@H]1O (stereo partly drawn) [Andrographolide],0.47,-20.8,-5.34
Cc1ccc2c(Cl)cc(Cl)c(O)c2n1,14,-5.48,0.855
COC(=O)C1=C(C)NC(C)=C(C(=O)OC(C)(C)CN(C)CCC(c2ccccc2)c2ccccc2)C1c1cccc([N+](=O)[O-])c1 (stereo not drawn) [lercanidipine],-5.35,-6.01,1.64
CCC(C)c1ccc(NC(=O)Cn2cnc3c2c(=O)n(C)c(=O)n3C)cc1 (stereo not drawn),-44.5,-2.66,1.29
Cc1cccc(C)c1NC(=O)C[N+](C)(C)C,-41.2,0.1,-1.7
Oc1c(Cl)cc(Cl)c(Cl)c1Cc1c(O)c(Cl)cc(Cl)c1Cl [Hexachlorophene],-78.9,0.51,-1.27
C=CC(=O)Nc1cccc(Oc2nc(Nc3ccc(N4CCN(C)CC4)cc3)nc3ccsc23)c1 [Olmutinib],-18.2,-23.3,-7.07
C=CC(=O)Nc1cccc(Oc2nc(Nc3ccc(N4CCN(C)CC4)cc3)ncc2Cl)c1,23.4,-29.5,-9.69
CC1CC(OC(=O)C(O)c2ccccc2)CC(C)(C)C1 (stereo not drawn),-11.2,0.99,-2.85
O=c1[nH]c(=O)n([C@H]2C[C@H](O)[C@@H](CO)O2)cc1F,-24.3,-31.1,-9.89
Cc1ncsc1-c1ccc(CNC(=O)[C@@H]2C[C@@H](O)CN2C(=O)[C@@H](NC(=O)COCCOCCOc2ccc(-c3ccc4ncnc(Nc5ccc(OCc6cccc(F)c6)c(Cl)c5)c4c3)cc2)C(C)(C)C)cc1,6.76,49.6,19.7
C[C@H]1O[C@@H](n2cc(F)c(=O)[nH]c2=O)[C@H](O)[C@@H]1O,-24.1,-10.6,0.84
CC(C)[C@@H]1CC[C@@H](C)C[C@@H]1P(=O)(c1ccccc1)c1ccccc1,-20.4,3.21,-0.475
CN(C)c1ccc(/C=C2\C(=O)Nc3ccccc32)cc1,-36.5,-9.78,2.52

Compound,inhibition of IKZF1 HTRF signal [1] [%],relative growth in counter assay (HEK293FT dCK*-only) [%],relative growth recovery (HEK293FT dCK*-IKZF1) [%]
CN(C)CCCN1c2ccccc2Sc2ccccc21,-35.6,5.27,-2.24
O=c1c(-c2ccccc2)c1-c1ccccc1 [diphencyprone],-25.4,-31.8,-11.2
COC1CCN(c2cccc(-c3cc(NC(C)=O)nc(-n4nc(C)cc4C)n3)n2)CC1,-25.1,7.56,-1.86
COc1c(C/C=C(\C)CCC(=O)O)c(O)c2c(O)occ2c1C [Mycophenolic Acid],14.9,-30.9,-9.99
Clc1ccc(COC(Cn2ccnc2)c2ccc(Cl)cc2Cl)c(Cl)c1 (stereo not drawn),-32.3,-7.63,-6.23
Nc1nc(N)c2nc(-c3ccccc3)c(N)nc2n1,3.18,-11,-5.46
CO/N=C1\C[C@]2(C[C@@H]3C[C@@H](C/C=C(\C)C[C@@H](C)/C=C/C=C4\CO[C@@H]5[C@H](O)C(C)=C[C@@H](C(=O)O3)[C@]45O)O2)O[C@H](/C(C)=C/C(C)C)[C@H]1C,-19.4,-0.37,-1.09
COc1cc(N2CCC(N3CCN(C(=O)CNc4cccc5c4C(=O)N(C4CCC(=O)NC4=O)C5=O)CC3)CC2)ccc1Nc1ncc(Cl)c(Nc2ccccc2P(C)(C)=O)n1 (stereo not drawn),111,-29.6,-0.385
O=C(/C=C/c1ccc(O)cc1)c1ccc(O)cc1O [Isoliquiritigenin],-0.21,-7.18,-1.02
CO[C@H]1/C=C/O[C@@]2(C)Oc3c(C)c(O)c4c(O)c(cc(O)c4c3C2=O)NC(=O)/C(C)=C\C=C\[C@H](C)[C@H](O)[C@@H](C)[C@@H](O)[C@@H](C)[C@H](OC(C)=O)[C@@H]1C [Rifamycin SV Sodium],-36.7,2.23,0.23
CSc1ccc2c(c1)N(CCC1CCCCN1C)c1ccccc1S2 (stereo not drawn) [Thioridazine HCl],-1.96,-2.48,-2.37
CC[C@@]1(O)C(=O)OCc2c1cc1n(c2=O)Cc2cc3c(CN(C)C)c(O)ccc3nc2-1 [Topotecan (Hydrochloride)],1.64,-36.8,-15.9
O=C1c2c(O)ccc(O)c2C(=O)c2c(NCCNCCO)ccc(NCCNCCO)c21,5.77,-35.5,-13.7
CC(C)N(CCC(=O)c1ccc2ccccc2c1)Cc1ccccc1,-41.5,-2.68,0.035
CCn1c(=O)[nH]c2ccccc21,-34.6,-8.57,0.15
C=C1/C(=C/C=C2\CCC[C@]3(C)[C@@H]([C@H](C)/C=C/[C@@H](C)C(C)C)CC[C@@H]23)C[C@@H](O)C[C@@H]1O [Doxercalciferol (Hectorol)],-23,1.09,2.85
Cc1ccc(/C=C2\CNC/C(=C\c3ccc(C)cc3)C2=O)cc1,-70,-34.5,-12.6
Clc1ccc(C(Cn2ccnc2)OCc2csc3c(Cl)cccc23)c(Cl)c1 (stereo not drawn) [Sertaconazole nitrate],20,-1.47,3.33
NC(=O)N1c2ccccc2CC(O)c2ccccc21 (stereo not drawn) [licarbazepine],-28.1,-2.99,0.095
Cc1cc(N2CCCCC2)nc2ccccc12,-32,-2.77,-1.01
COc1cc(CN(CCN)C(=O)c2cccs2)ccc1OCc1ccccc1,-24.8,7.03,0.355

Compound,inhibition of IKZF1 HTRF signal [1] [%],relative growth in counter assay (HEK293FT dCK*-only) [%],relative growth recovery (HEK293FT dCK*-IKZF1) [%]
Nc1ncn([C@@H]2O[C@H](CO)C(O)C2O)c(=O)n1 (stereo partly drawn) [Azacitidine],-5.73,4.37,-3.45
Cc1cccc(Nc2nc(-c3ccncc3)cs2)c1,-51.1,-8.26,-0.535
C[C@H]1O[C@@H](O[C@H]2[C@@H](O)C[C@H](O[C@H]3[C@@H](O)C[C@H](O[C@H]4CC[C@]5(C)C6C[C@@H](O)[C@]7(C)[C@@H](C8=CC(=O)OC8)CC[C@]7(O)C6CC[C@@H]5C4)O[C@@H]3C)O[C@@H]2C)C[C@H](O)[C@@H]1O (stereo partly drawn),68.6,-34.9,-12.4
CCC(=N\O)/C(C)=C/c1ccc(F)cc1,12.6,-3.61,-0.58
"Nc1ncnc2c1ncn2[C@@H]1O[C@H](COP(=O)(O)OP(=O)(O)OP(=O)(O)OP(=O)(O)OC[C@H]2O[C@@H](n3cnc4c(N)ncnc43)C(O)C2O)C(O)C1O (stereo partly drawn) [P1,P4-DI(adenosine-5')tetraphosphate ammonium salt]",-38,5.12,1.01
CCOc1ccc2nc3cc(N)ccc3c(N)c2c1,-16.3,-23.6,-6.36
Cc1ccnc(NS(=O)(=O)c2ccc(N)cc2)n1,-32.2,1.25,1.5
Cc1ccc(S(=O)(=O)NC(=O)NN2CC3CCCC3C2)cc1 (stereo not drawn),-29.9,3.82,1.34
c1ccc(-c2ccc(C(c3ccccc3)n3ccnc3)cc2)cc1 (stereo not drawn),17.6,3.99,-0.555
O=C(/C=C/c1cccnc1)c1ccncc1,-25,-28.4,-6.42
CO[C@@H]1[C@@H](OC2O[C@H](C)[C@@H](O[C@H]3C[C@@](C)(O)[C@@H](O)[C@H](C)O3)[C@H](N(C)C)[C@H]2O)[C@@H](CC=O)C[C@@H](C)[C@@H](O[C@H]2CC[C@H](N(C)C)[C@@H](C)O2)/C=C/C=C/C[C@@H](C)OC(=O)C[C@H]1O (stereo partly drawn),-29.9,-5.7,2.43
Oc1cc2c(cc1O)[C@@H]1c3ccc(O)c(O)c3OC[C@]1(O)C2 [Hematoxylin (Hydroxybrazilin)],-6.3,-6.89,-1.47
O=C1[C@H]2CCCC[C@H]2C(=O)N1CCCCN1CCN(c2nsc3ccccc23)CC1 [Perospirone],16.4,19.5,13.7
O=C(c1ccc(Nc2nccc(-c3cc4ccccc4s3)n2)cc1)N1CCC(N2CCCC2)CC1,-31.3,-35.2,-14.3
CN(C)c1ccc2nc3ccc(N(C)C)cc3[s+]c2c1,56.3,-29.4,-11.5
COc1cccc2c1C(=O)c1c(O)c3c(c(O)c1C2=O)C[C@@](O)(C(=O)CO)C[C@@H]3O[C@H]1C[C@H](N)[C@H](O[C@@H]2CCCCO2)[C@H](C)O1 [Pirarubicin],37.3,-33.8,-13.1
CCn1c(=O)[nH]c2cc(Cl)c(Cl)cc21,-7.25,6.81,-1.89
CNC(=O)Nc1ccc(-c2nc(N3CC4CCC(C3)O4)c3cnn(C4CCC5(CC4)OCCO5)c3n2)cc1,70.5,-32.9,-13.5
CC(=O)[C@@]1(O)C=C(O[C@H]2C[C@H](N)[C@H](O)[C@H](C)O2)c2c(c(O)c3c(O)c4ccccc4c(O)c3c2O)C1 [Idarubicin HCl],87.1,-34.3,-13
